Each structure is given as a SMILES string.

The subject of test [1] is Human papillomavirus type 1a protein E7 (residues 44-93). The test is described as follows: small molecules binding HPV E7 44-93 – biochemical, small-molecule microarray, residues 44-93, 635 nm fluorescence, primary screen (AID 1108).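 Further: E7 fragment applied at 1 µg/mL in TBST for 1 h at 4 C; score combines spot fluorescence with its signal to noise ratio.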 The following applies: fluorescence 635 nm, higher = more signal.
Test [2] is described as follows: hepatitis C replication reporter changes, two-sided – Huh7 cells, luciferase reporter, HCV replication inhibitor project, primary screen (AID 1109).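 Further: huh7 hepatoma cells harbouring a luciferase neomycin HCV replicon reporter; luciferase luminescence as measure of HCV replicon replication; test concentration not given here.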 The conditions noted are these: Huh7 HCV replicon luciferase reporter, 48 h; higher = more signal.
Test [3] addresses Left-right determination factor 2 (Homo sapiens) (UniProt O00292). The test is described as follows: small molecules binding LEFTY2 protein – biochemical, small-molecule microarray, 635 nm fluorescence scan, primary screen (AID 1110). The following applies: higher = more signal.
Test [4] addresses Calmodulin-1 (Homo sapiens) (UniProt P0DP23). In words: small molecules binding calmodulin-1 with EGTA – biochemical, small-molecule microarray, Cy5-labelled CALM1, profiling panel (AID 1111).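 Further: labelled calmodulin applied in Tris saline Tween buffer holding calcium plus EGTA and DTT.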 The conditions noted are these: Cy5-CALM1 binding fluorescence, higher = more signal.
The target is the same in test [5]. In words: small molecules binding Ca-loaded calmodulin-1 – biochemical, small-molecule microarray, Cy5-labelled CALM1, plus calcium, artefact control for SMM control-protein annotation, profiling panel (AID 1112).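 Further: score merges spot fluorescence with signal to noise from triplicate slides.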 The following applies: Cy5-CALM1 binding fluorescence, higher = more signal.
A short description of test [6]: probe aWnt5a binding to arrayed compounds – biochemical, biotinylated probe, 635/667 nm fluorescence, primary screen (AID 1113).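 Further: score merges 667 nm fluorescence intensity with signal-to-noise per printed feature.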 The conditions noted are these: small-molecule microarray, higher = more signal.
Test [7] in a line: probe aShh binding to arrayed compounds – biochemical, biotinylated probe, 635/667 nm fluorescence, primary screen (AID 1114).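 Further: probe is biotin-labelled aShh protein from a stem cell growth factor screen; measures binding of labelled protein to compounds printed on the slide; score merges feature fluorescence at 667 nm with signal-to-noise.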 The following applies: small-molecule microarray, higher = more signal.
The nature of test [8]: probe aNog binding to arrayed compounds – biochemical, biotinylated probe, 635/667 nm fluorescence, primary screen (AID 1115).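 Further: probe is biotinylated aNog protein used at 0.15 µg/mL for 1 h at 4 C; z-score combines 667 nm fluorescence of each spot with its signal to noise.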 The conditions noted are these: small-molecule microarray, higher = more signal.
Test [9] addresses Torsin-1A-interacting protein 1 (Homo sapiens) (UniProt Q5JTV8). The test is described as follows: compound microarray binding of lysate hLAP1 – cell lysate, small-molecule microarray, COS7 lysate, 635/667 nm fluorescence, primary screen (AID 1116). The following applies: 635 nm fluorescence, higher = more signal.
The target in test [10] is Alpha-bungarotoxin (Bungarus multicinctus) (UniProt P60615). In words: compounds binding labelled alpha-BTX control protein – biochemical, small-molecule microarray, Alexa647 label, 635/667 nm fluorescence, artefact control for SMM control protein annotation, profiling panel (AID 1117). The conditions noted are these: alpha-BTX-A647 binding fluorescence, higher = more signal.
Alpha-bungarotoxin (Bungarus multicinctus), sequence (P60615 whole entry, looked up): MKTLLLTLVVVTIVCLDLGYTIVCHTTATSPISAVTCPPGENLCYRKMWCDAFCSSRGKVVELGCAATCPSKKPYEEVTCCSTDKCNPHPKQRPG

Torsin-1A-interacting protein 1 (Homo sapiens), sequence (Q5JTV8 whole entry, looked up): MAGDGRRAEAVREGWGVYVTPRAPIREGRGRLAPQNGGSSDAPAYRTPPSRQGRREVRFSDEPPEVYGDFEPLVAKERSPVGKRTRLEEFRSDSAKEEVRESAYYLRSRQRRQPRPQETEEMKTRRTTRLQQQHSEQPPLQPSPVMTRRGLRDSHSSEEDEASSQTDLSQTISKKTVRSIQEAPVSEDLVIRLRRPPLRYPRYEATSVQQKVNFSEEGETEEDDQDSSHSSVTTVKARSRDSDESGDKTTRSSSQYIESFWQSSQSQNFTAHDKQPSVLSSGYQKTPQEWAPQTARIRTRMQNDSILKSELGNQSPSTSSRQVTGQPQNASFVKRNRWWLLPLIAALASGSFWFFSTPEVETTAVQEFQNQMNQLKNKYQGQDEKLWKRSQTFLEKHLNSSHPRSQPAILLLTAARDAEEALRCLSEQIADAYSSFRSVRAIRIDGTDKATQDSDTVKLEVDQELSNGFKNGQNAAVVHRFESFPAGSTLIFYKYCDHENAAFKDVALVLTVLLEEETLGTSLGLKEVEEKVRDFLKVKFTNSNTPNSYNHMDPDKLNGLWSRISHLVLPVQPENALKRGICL
Left-right determination factor 2 (Homo sapiens), sequence (O00292 whole entry, looked up): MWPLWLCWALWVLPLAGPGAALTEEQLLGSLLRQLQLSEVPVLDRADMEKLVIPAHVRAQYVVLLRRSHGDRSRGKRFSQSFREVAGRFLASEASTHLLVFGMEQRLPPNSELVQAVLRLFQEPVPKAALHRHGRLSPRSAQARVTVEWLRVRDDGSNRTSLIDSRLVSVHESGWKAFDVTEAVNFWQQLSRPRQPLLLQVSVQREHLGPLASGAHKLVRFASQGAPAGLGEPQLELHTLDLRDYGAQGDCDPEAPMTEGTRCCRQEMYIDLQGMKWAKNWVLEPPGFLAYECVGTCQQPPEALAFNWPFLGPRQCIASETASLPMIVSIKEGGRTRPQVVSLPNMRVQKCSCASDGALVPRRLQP

In the case of `CCOC(=O)C[C@H]1[C@H](OC(=O)c2ccc(-c3ccccc3)cc2)[C@@H](NC(=O)c2ccc(-c3ccccc3)cc2)c2cc(OCCCO)ccc2N1C(=O)c1ccccc1`, the composite z-score in test [1] was 1.01; in test [3] it was 0.71; in [4], 1.1; in test [5], 0.912; in test [6] it was -0.0721; in test [7] it was 0.0278. The composite z-score was found to be 0.412 in [8], 0.322 in [9] and 1.14 in test [10]. In test [2], this molecule displayed a z-score of -1.22.
For `O=C1NC(=O)C2C1C=CC(C(O)C(c1ccccc1)c1ccccc1)N2Nc1ccccn1` (stereo not given), the composite z-score in [1] was -1.31; in [3], 0.702; in test [4], -0.67; in [5], 0.295; in [6] it was 0.278; in test [7], -0.119. For the same molecule, the composite z-score is 0.328 in test [8], 1.63 in test [9] and -0.143 in test [10]. In [2], this molecule came in with a z-score of -0.246.
As for `COC(=O)c1c2oc(c1C(=O)OC)C(=O)N[C@H](Cc1ccccc1)Cn1cc(nn1)C1(CCCCC1)NC(=O)N[C@H](CO)CC2`, the composite z-score in [1] was -1.21; in test [3], -0.161; in test [4] it was -0.311; in test [5] it was -0.0933; in test [6] it was -0.105; in test [7] it was 0.0639. For the same molecule, the composite z-score turned out to be 0.0119 in test [8], 0.459 in test [9] and 2.39 in [10]. The molecule also had a z-score in test [2] of 0.0733.
Consider `CO[C@H]1O[C@H](CO)[C@@H](OC(=O)Nc2cccc(F)c2)[C@H](OC(=O)c2cc3ccccc3[nH]2)[C@H]1OC(=O)c1cc2ccccc2[nH]1`, for which the composite z-score in test [1] was 0.177; in test [3], 0.0416; in [4], 0.681; in [5], 0.0008; in test [6], -0.232; in [7], -0.138. Further, the composite z-score in test [8] is -0.158; in test [9], -0.009; in [10], 0.698. The molecule also gave a z-score in [2] of -2.25.
For the molecule `O=C(CS)NCCCCCCNC(=O)[C@H]1C[C@H]2C(=O)NCC(=O)N2[C@H]1c1cccc(OCCO)c1`, the composite z-score was found to be 0.864 in test [1]; 0.281 in test [3]; 0.214 in test [4]; 0.214 in test [5]; 0.0079 in [6]; 0.123 in test [7]. Moreover, the values for the composite z-score in [8], in [9] and in test [10] were 0.113, 0.469 and 1.36, respectively. In test [2], the z-score was 0.36.
For `C=CCN1C(=O)[C@@]2(O[C@@H](CCO)[C@H]([Si](C)(C)c3ccc(OC)cc3)[C@H]2C)c2cc(N3CCCCC3=O)ccc21`, the composite z-score in [1] was 1.36; in [3], 0.264; in test [4] it was 0.721; in test [5] it was 0.519; in test [6], -0.091; in test [7], 0.151. The composite z-score in [8] was 0.197; in test [9] it was 0.813; in test [10], 1.14. The molecule further came in with a z-score in test [2] of -3.29.
As for `C=C(CCCC)C(=O)CC[C@@H](OC(C)=O)c1ccc(OCCO)cc1`, the composite z-score in [1] is 0.159; in test [3], 0.125; in test [4], -0.537; in test [5], -1.29; in test [6] it was -0.1; in test [7] it was -0.0035. Also, the composite z-score in test [8] was -0.113; in test [9], 3.18; in test [10], -0.127. Moreover, the z-score in test [2] was -1.98.
As to `O=C1O[C@H](c2ccccc2)[C@H](c2ccccc2)N2[C@H]1[C@@H](C(=O)O)[C@]1(C(=O)Nc3ccccc31)[C@H]2c1ccc(OCCO)cc1`, the composite z-score was 1.45 in [1]; -0.242 in test [3]; 1.58 in test [4]; 0.5 in test [5]; -0.0977 in [6]; -0.187 in test [7]. Besides, the composite z-score is -0.574 in test [8], 0.811 in [9] and 0.968 in test [10]. Further, the z-score in test [2] was found to be 0.042.
For `COC(=O)[C@@]1(Cc2ccc(F)cc2)[C@H]2c3cc(C(=O)N4CCCC4)n(Cc4ccc(OC(F)(F)F)cc4)c3C[C@H]2CN1C(=O)c1ccccc1`, the composite z-score in [1] is 0.118; in test [3], -0.763; in test [4] it was 0.028; in [5], 0.336; in [6] it was 0.164; in test [7] it was 0.265. In addition, the results for the composite z-score in [8], in test [9] and in test [10] were 1.17, 0.383 and -0.272, respectively. Besides, the z-score in test [2] is 0.234.
As for `CN(C)CCCC[C@@H]1NC(=O)[C@H]2C[C@@H](C(=O)NCCCCCCNC(=O)CS)[C@@H](c3cccc(OCCO)c3)N2C1=O`, the composite z-score in test [1] was 0.521; in [3] it was -0.17; in [4], -0.0373; in test [5], -0.323; in test [6], -0.113; in test [7] it was -0.0709. Also, the composite z-score in [8] is -0.429; in [9] it was 0.358; in test [10], 0.539. Besides, the z-score in test [2] amounted to 0.0145.
As for `Cc1ccc(S[C@]2(C(=O)NCc3ccccc3)CC(=O)N(Cc3ccccc3Cl)[C@@H]2c2ccc(CO)cc2)cc1`, the composite z-score is -0.0153 in test [1]; -1.76 in test [3]; -0.272 in [4]; 0.273 in test [5]; -0.19 in test [6]; 0.0858 in test [7]. The values for the composite z-score in [8], in [9] and in test [10] were 0.308, -0.0706 and -0.619, respectively. Besides, the z-score in [2] was -2.79.
With `COC(=O)C[C@H]1O[C@]2(C(=O)N(C)c3ccccc32)[C@@H](C)[C@@H]1[Si](C)(C)c1ccccc1`, the composite z-score in test [1] was 0.623; in test [3], 0.469; in test [4], -0.0495; in [5] it was -0.401; in [6] it was -0.124; in [7] it was 0.318. For the same molecule, the composite z-score in [8] is -0.0446; in test [9], 0.0282; in test [10], 0.586. The same molecule showed a z-score in [2] of -2.1.
With `COc1ccc([Si](C)(C)[C@H]2[C@H](CC(=O)N3CCC[C@H]3CO)O[C@@]3(C(=O)N(C)c4c(Br)cc(C)cc43)[C@@H]2C)cc1`, the composite z-score in [1] was 1.45; in test [3], 0.946; in [4] it was 0.783; in test [5] it was 0.339; in [6], 1.19; in test [7], 1.28. For the same molecule, the composite z-score in test [8] amounted to 0.241; in test [9], 0.128; in [10], 1.26. The molecule also yielded a z-score in test [2] of -2.

The record behind these values is PubChem BioAssay.
